From PubChem BioAssay
Entries with a potency or affinity are not part of this list. Records with an inconclusive call do not appear. Active and inactive are the calls of the source.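 Rule for the calls, unless noted: active = a fitted half-maximal concentration no higher than twice the top valid tested dose, with signal falling as cells die; inconclusive = flat curve between -70% and -30%, or poor fit; inactive = the rest, including signal rising instead of falling.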

Key:
[1] = Cryptococcus neoformans growth inhibition, dose response, Alamar Blue, cherry-picks (AID 686998;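 active = falling signal with fitted half-maximal potency no higher than twice the top valid tested dose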)
[2] = inducers of Cryptococcus neoformans cell lysis, dose response, AK release luminescence, cherry-picks (AID 687000;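 active = fitted dose curve reaches 40% lysis signal rise at or below the highest valid concentration tested for that sample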;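 note: luminescent detection of adenylate kinase leaking from lysed yeast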)
[3] = HepG2 cell cytotoxicity, dose response, cytotoxicity control, cherry-picks, set 2 (AID 687002;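 active = a dose-response fit showing signal loss, with half-maximal concentration no higher than twice the top tested dose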)
[4] = HeLa cell cytotoxicity, dose response, cytotoxicity control, ATP luminescence, cherry-pick samples (AID 687004)

Measured: outcome

CCC(=O)N1[C@H](CO)[C@H](c2ccccc2)[C@@H]1CN(CC)C(=O)c1cccc(F)c1
inactive: all assays above

COc1ccccc1-c1cnc2c(c1)C(=O)N([C@H](C)CO)C[C@@H](C)[C@H](CN(C)Cc1cncnc1)O2
inactive: all assays above

C[C@@H]1CN([C@@H](C)CO)C(=O)c2cc(NC(=O)Nc3ccc(F)cc3)ccc2O[C@@H](C)CCCCO[C@H]1CN(C)S(=O)(=O)c1ccccc1
inactive: all assays above

C[C@@H]1CCCCO[C@@H](CN(C)CC2CCCCC2)[C@@H](C)CN([C@@H](C)CO)C(=O)c2cc(NS(=O)(=O)c3ccccc3)ccc2O1
inactive: all assays above

C[C@@H]1CN([C@H](C)CO)C(=O)c2cc(NC(=O)CCC(F)(F)F)ccc2O[C@@H](C)CCCCO[C@@H]1CN(C)C(=O)c1ccncc1
inactive: all assays above

C[C@H]1CN([C@@H](C)CO)S(=O)(=O)c2ccc(Br)cc2O[C@@H]1CN(C)S(=O)(=O)c1ccccc1F
inactive: all assays above

CCCNC(=O)N1C[C@H](O)COC[C@H]2O[C@H](CC(=O)N3CCN(C)CC3)CC[C@@H]21
inactive: all assays above

CC(C)c1ccc(S(=O)(=O)N2CCN(CC(=O)Nc3ccc4c(c3)OCO4)CC2)cc1
inactive: all assays above

C[C@H]1CN([C@@H](C)CO)S(=O)(=O)c2ccc(C#Cc3cccc(F)c3)cc2O[C@@H]1CN(C)C
inactive: all assays above

C[C@H](CO)N1C[C@H](C)[C@@H](CN(C)Cc2cccc(C(F)(F)F)c2)OCc2cnnn2CCCC1=O
inactive: all assays above

O=C(CSc1ncnc2c1cnn2-c1ccccc1)NC1CCS(=O)(=O)C1 (centres undefined)
inactive: all assays above

CCCNC(=O)N1[C@H](CO)[C@@H](c2ccc(C3=CCCC3)cc2)[C@@H]1CN(C)C(C)=O
inactive: all assays above

C[C@H]1CN([C@@H](C)CO)C(=O)c2cccc(NS(C)(=O)=O)c2O[C@H]1CN(C)C(=O)Nc1ccc2c(c1)OCO2
inactive: all assays above

C[C@@H](O)C#Cc1ccc([C@@H]2[C@H]3CN(CC4CC4)CCCCN3[C@H]2CO)cc1
inactive: all assays above

C[C@@H]1CN([C@@H](C)CO)C(=O)c2cccc(NC(=O)Nc3ccccc3)c2O[C@H]1CN(C)S(=O)(=O)c1cn(C)cn1
inactive: all assays above

COc1ccccc1C(=O)Nc1ccc2c(c1)C(=O)N(C)C[C@@H](OC)[C@H](C)CN(C)[C@@H](C)CO2
inactive: all assays above

CO[C@@H]1CN(C)C(=O)c2ccc(NC(C)=O)cc2OC[C@@H](C)N(C(=O)c2ccccn2)C[C@H]1C
inactive: all assays above

CC(C)NC(=O)N(C)C[C@@H]1OCCCC[C@H](C)Oc2ccc(NC(=O)Cc3ccccc3)cc2C(=O)N([C@H](C)CO)C[C@H]1C
inactive: all assays above

COCCNC(=O)C[C@@H]1C[C@@H]2c3cc(NC(=O)C4CCOCC4)ccc3O[C@@H]2[C@@H](CO)O1
inactive: all assays above

CN1C(=O)c2cc(NC(=O)NC3CCCC3)ccc2OC[C@H]2O[C@@H](CC(=O)NCC3CC3)CC[C@@H]21
inactive: all assays above

O=C(Nc1ccccc1)N[C@@H]1CC[C@@H](CCNC(=O)c2ccccc2F)O[C@H]1CO
inactive: all assays above

Cc1ccc(C)c(NC(=O)C2(C)CCCN2C(=O)C(C)C)c1 (centres undefined)
inactive: all assays above

Cc1ccc(S(=O)(=O)Nc2ccc3c(c2)C(=O)N([C@@H](C)CO)C[C@H](C)[C@H](CN(C)S(=O)(=O)c2ccc(Cl)cc2)OCCCC[C@@H](C)O3)cc1
inactive: all assays above

C[C@H]1CN([C@@H](C)CO)C(=O)Cc2cc(NC(=O)C3CC3)ccc2O[C@H]1CN(C)Cc1ccc(-c2ccccc2)cc1
inactive: all assays above

C[C@@H]1CCCCO[C@@H](CN(C)S(=O)(=O)c2ccc(F)cc2)[C@@H](C)CN([C@@H](C)CO)C(=O)c2cc(NS(=O)(=O)c3ccc(F)cc3)ccc2O1
inactive: all assays above

Cc1ccc(S(=O)(=O)N2C[C@@H](O)COC[C@H]3O[C@H](CC(=O)NCc4ccc5c(c4)OCO5)CC[C@@H]32)cc1
inactive: all assays above

COCC(=O)N(C)C[C@@H]1Oc2ncc(C#CCC3CCCC3)cc2C(=O)N([C@H](C)CO)C[C@H]1C
inactive: all assays above

Cc1ccccc1S(=O)(=O)N[C@H]1CC[C@H](CCNS(=O)(=O)c2cccc(F)c2)O[C@H]1CO
inactive: all assays above

O=C(C[C@H]1CC[C@H]2[C@@H](COC[C@@H](O)CN2C(=O)Nc2ccc(Cl)cc2)O1)N1CCCCC1
inactive: all assays above

C[C@@H]1CN([C@@H](C)CO)C(=O)CCCn2cc(nn2)CO[C@@H]1CN(C)C(=O)NC1CCCC1
inactive: all assays above

CCC(=O)Nc1ccc2c(c1)C(=O)N(C)C[C@@H](OC)[C@H](C)CN[C@@H](C)CO2
inactive: all assays above

CCCC(=O)N1CCCC1(C)C(=O)Nc1ccc(C)c(C)c1 (centres undefined)
inactive: all assays above

CC(C)NC(=O)Nc1ccc2c(c1)C(=O)N([C@@H](C)CO)C[C@@H](C)[C@@H](CN(C)S(=O)(=O)c1ccc(Cl)cc1)OCCCC[C@@H](C)O2
inactive: all assays above

C[C@H](O)C#Cc1ccc2c(c1)O[C@H](CN(C)C(=O)C1CCCCC1)[C@H](C)CN([C@@H](C)CO)S2(=O)=O
inactive: all assays above

CO[C@@H]1CN(C)C(=O)c2cc(NS(=O)(=O)c3ccc(C)cc3)ccc2OC[C@@H](C)N(C)C[C@@H]1C
inactive: all assays above

C[C@H](CO)N1C[C@H](C)[C@H](CN(C)C(=O)Nc2ccc3c(c2)OCO3)Oc2ncc(-c3ccc(F)cc3)cc2C1=O
inactive: all assays above

C[C@@H]1CN([C@H](C)CO)C(=O)c2cc(NS(=O)(=O)c3ccc(Cl)cc3)ccc2O[C@H]1CN(C)S(=O)(=O)c1ccc(F)cc1
inactive: all assays above

Cc1ccc(S(=O)(=O)Nc2ccc3c(c2)C(=O)N([C@@H](C)CO)C[C@H](C)[C@H](CN(C)C(=O)Nc2ccc(C(F)(F)F)cc2)O3)cc1
inactive: all assays above

C[C@@H]1CN([C@@H](C)CO)S(=O)(=O)c2ccc(C#C[C@@H](C)O)cc2O[C@@H]1CN(C)C(=O)C1CCCCC1
inactive: all assays above

CC(=O)NNC(=O)CSc1nnc(-c2ccccc2)c(-c2ccccc2)n1
inactive: all assays above

Cc1cccc(C)c1NC(=O)CN1CCN(C(=O)CNC(=O)c2ccc(N3CCCC3=O)cc2)CC1
inactive: all assays above

Cc1ccc(S(=O)(=O)N(CC(=O)NCCSC2CCCCC2)c2ccccc2F)cc1
inactive: all assays above

CCn1cc(C(=O)N(C)c2ccc(OC)cc2OC)c2cc(OC)c(OC)cc2c1=O
inactive: all assays above

Cc1ccc(NC(=O)C2(C)CCN2C(=O)CC2CC2)cc1C (centres undefined)
inactive: all assays above

C[C@H](CO)N1C[C@H](C)[C@@H](CN(C)C(=O)Nc2ccc(F)cc2)Oc2c(NS(=O)(=O)c3ccccc3)cccc2C1=O
inactive: all assays above

Cc1ccc(NC(=O)[C@H](C)NC(=O)C2CCN(C(=O)[C@@H](N)CC(C)C)CC2)cc1
inactive: all assays above

C[C@H]1CN([C@@H](C)CO)C(=O)Cc2cc(NC(=O)CCCCCC(=O)Nc3ccccc3N)ccc2O[C@H]1CN(C)C(=O)Nc1ccccc1
inactive: all assays above

C[C@@H]1CN([C@@H](C)CO)C(=O)c2cc(/C=C/c3ccccc3)cnc2O[C@@H]1CN(C)S(C)(=O)=O
inactive: all assays above

COc1ccc(-n2ncc3c(SCC(=O)N4CCN(c5ccccc5OC)CC4)ncnc32)cc1
inactive: all assays above

C[C@@H]1CN([C@H](C)CO)C(=O)c2cccc(NC(=O)C3CC3)c2O[C@H]1CN(C)Cc1ccc(C(=O)O)cc1
inactive: all assays above

C[C@H]1CCCCO[C@H](CN(C)C(=O)c2ccncc2)[C@@H](C)CN([C@@H](C)CO)C(=O)c2cc(NC(=O)Cc3ccccc3)ccc2O1
inactive: all assays above
